Source: PubChem BioAssay (NCI)
Several values for one entry are separate records, joined by “and”; a condition that tells them apart may be missing. Equal entries are not always repeated. Compounds without any hit were thinned out: in the full panel of roughly 83,000, 20% have a hit.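 Testing used 96-well plates and a 48-hour single-concentration exposure. Example: -40 means 40% of the starting cells died.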 Activity calls are given as the source filed them. The calls were made as follows: active = growth percent below 10; inactive = the rest.

test system: MDA-MB-468 breast; assay: NCI-60 one-dose screen, 48 h (100 = growth as untreated, 0 = no growth, -100 = all killed); details: 10 µM unless noted

SMILES	growth
CNC(=O)c1c(NC(=O)c2ccc(C(C)(C)C)cc2)sc2c1CCC(=O)C2	3.25% (active)
CNC(=O)c1cc(Oc2ccc(NC(=O)Nc3ccc(Cl)c(C(F)(F)F)c3)cc2)ccn1	-12.8% (active) and 20.5% (inactive)
CC[C@]12C=CCN3CC[C@@]4(c5ccc(OC)cc5N(C)[C@H]4[C@@](O)(C(=O)OC)[C@@H]1OC(=O)CCC(=O)N[C@@H](Cc1c[nH]c4ccccc14)C(=O)OC)[C@@H]32	-20.8% (active)
O=C(Cn1cc(CSc2nc3ccccc3o2)nn1)Nc1ccc([N+](=O)[O-])cc1	98.7% (inactive)
COC(=O)c1cc(Nc2ccc(O)c3c2C(=O)c2c([N+](=O)[O-])ccc(O)c2C3=O)cc(C(=O)OC)c1	71.9% (inactive)
CCOC(=O)C1=C(C)N=c2s/c(=C\c3ccccc3O)c(=O)n2C1c1ccc(OC)c2ccccc12 (stereo unspecified)	-77.6% (active)
C=C1CC2(OC1=O)C(=O)N(CCCCCCCN1C(=O)C3(CC(=C)C(=O)O3)c3ccccc31)c1ccccc12 (stereo unspecified)	-17% (active)
COc1cc(/C=C/C(=O)c2ccc(NC(=O)CSc3nnc(-c4ccc(-c5nc6ccc(Cl)cc6[nH]5)cc4)o3)cc2)cc(OC)c1OC	103% (inactive)
CC(C)=CCCC(C)c1ccc(C)c2c1OCN(CC1CCNCC1)C2 (stereo unspecified)	7.48% (active)
O=C(NCc1cn(Cc2cccc(Oc3ccccc3)c2)nn1)c1cccnc1NCc1ccc(Cl)cc1	17.3% (inactive)
COc1ccc2c(c1)sc1nc(-c3ccccc3)c(-c3cccc4ccccc34)n12	11.5% (inactive)
